38 compounds from PubChem BioAssay AID1211 (NMMLSC, 2008) can be followed below.

Calls of active or inactive are those of the source. No rule for the calls is given here.

Chain of Estrogen receptor (Homo sapiens) (P03372 whole entry, looked up): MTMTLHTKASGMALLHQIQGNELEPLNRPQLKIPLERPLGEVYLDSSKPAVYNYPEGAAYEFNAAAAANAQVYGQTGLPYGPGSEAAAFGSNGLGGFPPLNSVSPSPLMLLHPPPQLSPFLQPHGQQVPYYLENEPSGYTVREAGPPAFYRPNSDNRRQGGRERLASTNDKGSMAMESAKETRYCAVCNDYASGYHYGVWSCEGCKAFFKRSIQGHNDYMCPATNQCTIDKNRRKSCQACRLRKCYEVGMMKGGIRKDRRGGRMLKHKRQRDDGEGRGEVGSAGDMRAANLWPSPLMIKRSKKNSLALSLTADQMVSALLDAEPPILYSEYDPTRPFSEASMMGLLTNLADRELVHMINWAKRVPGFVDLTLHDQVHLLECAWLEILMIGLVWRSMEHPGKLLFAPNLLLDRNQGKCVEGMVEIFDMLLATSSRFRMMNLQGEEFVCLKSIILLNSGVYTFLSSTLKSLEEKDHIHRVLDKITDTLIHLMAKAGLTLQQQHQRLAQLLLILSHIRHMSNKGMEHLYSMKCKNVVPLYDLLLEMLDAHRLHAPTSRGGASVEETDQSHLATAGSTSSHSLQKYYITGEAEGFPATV

This test concerns the target Estrogen receptor (Homo sapiens) (UniProt P03372). The test can be described thus: ERalpha ligand binders by competition, primary screen, cell-based, Cos7 ERalpha-GFP, flow cytometry (AID 1211).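 Also: 0% = DMSO vehicle wells and 100% = no E2-Alexa633 signal left.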 The following applies: fluorescent ligand competition, at 10 µM, hits give high values.
Take `CC1=CC(C)C2(CO)COC(c3ccccc3O)C1C2C` (stereo not drawn): the inhibition of ligand binding is 0% (inactive).

`COc1cc([N+](=O)[O-])cc2c1N[C@@H](c1ccc(C(=O)O)cc1)[C@H]1CC=C[C@@H]21`: the inhibition of ligand binding was 71% (active).

Turning to `C=C1C2C[C@H](O)C(C)(C)[C@@]2(O)[C@H](O)C[C@]23C[C@@](C)(O)[C@H](CC[C@H]12)[C@H]3O` (stereo partly drawn), the inhibition of ligand binding was 30% (inactive).

For `COc1cccc(-c2cc(C(=O)Nc3cc(C)nn3-c3ccccc3)no2)c1`, the inhibition of ligand binding is 30% (inactive).

Turning to `Cc1nn(-c2ccc(Cl)cc2)c2sc(C(=O)N3CCN(c4ccccn4)CC3)cc12`, the inhibition of ligand binding was 50% (inactive).

On to `O=C(NC1CC1)c1ccc2c(c1)C1C3CCC(C3)C1C(c1ccccc1)N2` (stereo not drawn), for which the inhibition of ligand binding is 86% (active).

On to `COc1cccc(C2NCCc3cc(OC)c(OC)cc32)c1` (stereo not drawn), for which the inhibition of ligand binding was 10% (inactive).

Consider `COc1cccc(C2Nc3c(F)cc(Br)cc3C3C=CCC32)c1OC` (stereo not drawn), for which the inhibition of ligand binding was 60% (inactive).

As for `CCSc1nc2c(cnn2-c2ccc(C)cc2)c(=O)[nH]1`, the inhibition of ligand binding was 22% (inactive).

For `C=CCSC1=N/C(=C\C=C\c2ccco2)C(=O)S1`, the inhibition of ligand binding was 0% (inactive).

Consider `COc1ccc2[nH]c3c(c2c1)CCNC3=O`, for which the inhibition of ligand binding was 21% (inactive).

As for `Cn1cccc1/C=C1\SC(=O)N(c2ccc(O)cc2)C1=O`, the inhibition of ligand binding is 45% (inactive).

Take `CCOC(=O)c1ccc2c(c1)C1C=CCC1C(C(=O)O)N2` (stereo not drawn): the inhibition of ligand binding was 51% (inactive).

On to `Cc1cc(C)c2c(c1)[C@@H]1C=CC[C@@H]1[C@H](c1ccc(S(=O)(=O)N3CCOCC3)cc1)N2`, for which the inhibition of ligand binding is 66% (active).

For the compound `CC1CCCC(C)N1Cc1c(O)ccc2c3c(c(=O)oc12)CCC3` (stereo not drawn), the inhibition of ligand binding was 13% (inactive).

On to `O=C(O)COc1cc2oc(=O)c3c(c2cc1Cl)CCCC3`, for which the inhibition of ligand binding was 0% (inactive).

On to `COc1cc(O)c2c(=O)c3c(OC)c(O)ccc3oc2c1`, for which the inhibition of ligand binding is 63% (inactive).

Take `COc1cc(C2CC(=O)Nc3c2ccc2ccccc32)cc(Cl)c1O` (stereo not drawn): the inhibition of ligand binding is 0% (inactive).

As for `COc1ccc(C2CC(c3ccccc3)=NN2C(=O)CSc2nccc(=O)[nH]2)cc1` (stereo not drawn), the inhibition of ligand binding is 20% (inactive).

For `Cn1c(SCC(=O)N2c3ccccc3CCc3ccccc32)nnc1-c1cc2ccccc2cc1O`, the inhibition of ligand binding is 34% (inactive).

As for `c1coc(C2Nc3ccccc3C3OCCC23)c1` (stereo not drawn), the inhibition of ligand binding was 41% (inactive).

Take `Cc1ccc2c(c1C)NC(C(=O)O)C1CC=CC21` (stereo not drawn): the inhibition of ligand binding is 0% (inactive).

On to `CC(=O)c1ccc2c(c1)C1C=CCC1C(c1ccncc1)N2` (stereo not drawn), for which the inhibition of ligand binding is 9% (inactive).

Turning to `COc1ccc(-c2nnc(SCC(=O)c3cc(C)n(Cc4cccs4)c3C)o2)cc1`, the inhibition of ligand binding is 35% (inactive).

Take `COC(=O)c1ccc2c(c1)C1C=CCC1C(c1cccc([N+](=O)[O-])c1)N2` (stereo not drawn): the inhibition of ligand binding was 10% (inactive).

With `COc1ccc(Oc2ccc3c(c2)c2c4n3CCNC4CCC2)cc1` (stereo not drawn), the inhibition of ligand binding is 0% (inactive).

With `Cc1c(O)ccc2c3c(c(=O)oc12)CCCC3`, the inhibition of ligand binding was 0% (inactive).

In the case of `O=c1cc(-c2ccccc2Cl)oc2c(Br)ccc(O)c12`, the inhibition of ligand binding was 27% (inactive).

Consider `CCOc1cc2c(cc1OCC)C(C1CCCCC1)NCC2` (stereo not drawn), for which the inhibition of ligand binding is 1% (inactive).

For `CC(=O)c1ccc2c(c1)C1C=CCC1C(c1cccc([N+](=O)[O-])c1)N2` (stereo not drawn), the inhibition of ligand binding is 68% (active).

As to `Cc1cc(C)c2c(c1)NC(c1cc3c(cc1Br)OCO3)C1CC=CC21` (stereo not drawn), the inhibition of ligand binding was 79% (active).

As for `COc1ccc(C2(CNCC(N)=O)CCCC2)cc1OC`, the inhibition of ligand binding was 10% (inactive).

As to `O=C1CC(c2ccc3c(c2)OCO3)c2ccc3ccccc3c2N1` (stereo not drawn), the inhibition of ligand binding was 0% (inactive).

In the case of `N#Cc1ccc(-c2cccnc2)nc1SCC(=O)Nc1sc2c(c1C#N)CCC2`, the inhibition of ligand binding was 15% (inactive).

Consider `Cc1nc2ccccc2n1-c1cc(C(C)(C)C)c(O)c(C(C)(C)C)c1`, for which the inhibition of ligand binding is 9% (inactive).

Consider `CC1(C)Cc2[nH]c(=O)c(C(=O)O)cc2CO1`, for which the inhibition of ligand binding was 2% (inactive).

As to `Cc1oc2ccc(OCC#N)cc2c1C(=O)OC(C)C`, the inhibition of ligand binding is 0% (inactive).

For the compound `O=C(COC(=O)C1CC2C=CC1C2)NCc1ccco1` (stereo not drawn), the inhibition of ligand binding was 16% (inactive).
